In PubChem BioAssay (NCI) one finds growth data, which are given here for 14 molecules.

Among the test systems are RPMI-8226 leukemia; OVCAR-8 ovarian; OVCAR-5 ovarian; OVCAR-4 ovarian; SK-OV-3 ovarian; IGROV1 ovarian; OVCAR-3 ovarian; HS 578T breast; NCI/ADR-RES ovarian; T-47D breast.
Holding throughout (assay): NCI-60 one-dose screen, 48 h (100 = growth as untreated, 0 = no growth, -100 = all killed)
Holding throughout (conditions): 10 µM

The structures appear in SMILES notation. The panel holds about 83,000 compounds, 20% with a hit somewhere; the sample as a whole holds those more often.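 Cell lines were cultured in 96-well plates, exposed to a single compound concentration, and assessed for percent growth 48 hours later.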 Unmarked numbers belong to inactive results. Calls of active or inactive are those of the source. How the source made its calls: active means growth percent below 10; inactive means the rest.

Take `Nc1c(C(=O)Nc2ccccc2Cl)sc2nc3c(cc12)C(=O)CCC3`: the growth is 87.9% in the assay with RPMI-8226 leukemia; 100% with OVCAR-8 ovarian; 70.5% in the assay on OVCAR-5 ovarian; 84.4% in the assay with OVCAR-4 ovarian; 13.8% with SK-OV-3 ovarian; 62.9% with IGROV1 ovarian. For the same molecule, the growth in the assay with OVCAR-3 ovarian is 56.4%; with HS 578T breast, 40.8%; with NCI/ADR-RES ovarian, 57.2%; with T-47D breast, 75%.
On to `CCOC(=O)N1C/C(=C/c2ccc(F)cc2)C(=O)/C(=C/c2ccc(F)cc2)C1`, for which the growth in the assay on RPMI-8226 leukemia was -29% (active); with OVCAR-8 ovarian it was 9.76% (active); in the assay with OVCAR-5 ovarian it was 24.2%; in the assay with OVCAR-4 ovarian, 9.8% (active); in the assay with SK-OV-3 ovarian, 12.7%; with IGROV1 ovarian, -34.1% (active). In addition, the growth in the assay with OVCAR-3 ovarian is -29.2% (active); in the assay with HS 578T breast it was -10.5% (active); in the assay with NCI/ADR-RES ovarian it was 9.49% (active); in the assay with T-47D breast it was 30.5%.
Take `Cc1occc1-c1nnc(SCC(=O)c2ccc(NC(=O)CC(C)C)cc2)o1`: the growth in the assay on RPMI-8226 leukemia is 77.7%; in the assay with OVCAR-8 ovarian it was 57%; in the assay on OVCAR-5 ovarian it was 105%; in the assay on OVCAR-4 ovarian, 122%; in the assay on SK-OV-3 ovarian, 121%; with IGROV1 ovarian it was 69.1%. The growth in the assay on OVCAR-3 ovarian is 104%; in the assay on HS 578T breast, 119%; with NCI/ADR-RES ovarian it was 104%; in the assay on T-47D breast, 102%.
For `Oc1[nH]c2ccc(Cl)cc2c1/C=c1/ccc2c(c1)N=C(c1cccs1)N=2`, the growth with RPMI-8226 leukemia is 48%; in the assay with OVCAR-8 ovarian, 52.2%; with OVCAR-5 ovarian it was 89.3%; in the assay on OVCAR-4 ovarian it was 52.3%; with SK-OV-3 ovarian, 87.5%; with IGROV1 ovarian it was 61%. The growth with OVCAR-3 ovarian is 56.1%; in the assay with HS 578T breast, 59.5%; in the assay on NCI/ADR-RES ovarian, 64.3%; with T-47D breast, 59.4%.
`CC(=O)c1nc2ccccc2n1CCN1CCN(C)CC1`: the growth with RPMI-8226 leukemia is 3.09% (active); with OVCAR-8 ovarian, 34.8%; with OVCAR-5 ovarian it was 53.7%; with OVCAR-4 ovarian it was 64.6%; with SK-OV-3 ovarian, 27.4%; with IGROV1 ovarian, 39.3%. The growth with OVCAR-3 ovarian is 4.3% (active); in the assay with HS 578T breast it was 48.3%; with NCI/ADR-RES ovarian it was 97%; in the assay on T-47D breast it was 33.4%.
Turning to `COc1cc2nc(Nc3cccc(NC(C)=O)c3)nc(N)c2cc1OC`, the growth in the assay with RPMI-8226 leukemia was 55.7%; in the assay with OVCAR-8 ovarian, 99%; in the assay with OVCAR-5 ovarian, 117%; in the assay with OVCAR-4 ovarian, 107%; in the assay with SK-OV-3 ovarian, 118%; in the assay on IGROV1 ovarian, 26.8%. The growth was 111% with OVCAR-3 ovarian, 95.7% in the assay on HS 578T breast, 149% in the assay on NCI/ADR-RES ovarian and 90.1% with T-47D breast.
Regarding `Cn1c(N)c(N=Nc2ccc(S(=O)(=O)Nc3nccs3)cc2)c(=O)n(C)c1=O`, the growth in the assay with RPMI-8226 leukemia was 100%; in the assay with OVCAR-8 ovarian it was 100%; in the assay with OVCAR-5 ovarian, 115%; with OVCAR-4 ovarian it was 106%; in the assay on SK-OV-3 ovarian, 103%; with IGROV1 ovarian, 91.2%. The growth is 103% in the assay with OVCAR-3 ovarian, 106% in the assay on HS 578T breast, 96% in the assay with NCI/ADR-RES ovarian and -10.2% (active) in the assay with T-47D breast.
`Cc1ccc(NC(=O)Nc2nc3ccccc3s2)cc1NC(=O)Nc1nc2ccccc2s1`: the growth is 42.8% in the assay on RPMI-8226 leukemia; 50.4% with OVCAR-8 ovarian; 104% with OVCAR-5 ovarian; 82.3% in the assay with OVCAR-4 ovarian; 95.8% in the assay on SK-OV-3 ovarian; 53.6% in the assay on IGROV1 ovarian. Further, the growth is 96.2% in the assay on OVCAR-3 ovarian, 77.3% in the assay on HS 578T breast, 91.7% in the assay with NCI/ADR-RES ovarian and 80.6% in the assay with T-47D breast.
In the case of `Cn1c(C(N)=O)cc2c1-c1nc(Nc3ccccc3)ncc1CCC2`, the growth with RPMI-8226 leukemia was 53.2%; with OVCAR-8 ovarian it was 51%; in the assay on OVCAR-5 ovarian it was 36.4%; with OVCAR-4 ovarian it was 33.1%; in the assay with SK-OV-3 ovarian, 40.2%; in the assay with IGROV1 ovarian, 25.5%. Further, the growth was 63.5% in the assay on OVCAR-3 ovarian, 17.3% in the assay with HS 578T breast, 66.3% in the assay on NCI/ADR-RES ovarian and 65.1% in the assay with T-47D breast.
Regarding `Nc1nccc(Nc2ccccc2)n1`, the growth in the assay on RPMI-8226 leukemia is 96.6%; in the assay on OVCAR-8 ovarian it was 100%; with OVCAR-5 ovarian, 95.9%; in the assay with OVCAR-4 ovarian, 108%; with SK-OV-3 ovarian, 109%; in the assay on IGROV1 ovarian, 127%. The growth was 114% in the assay on OVCAR-3 ovarian, 107% in the assay with HS 578T breast, 111% in the assay on NCI/ADR-RES ovarian and 112% with T-47D breast.
As to `Nc1cc2c(cc1Cl)-c1ccc([N+](=O)[O-])cc1/C2=N\O`, the growth with RPMI-8226 leukemia was 44.7%; in the assay on OVCAR-8 ovarian, 99.5%; with OVCAR-5 ovarian, 145%; in the assay on OVCAR-4 ovarian, 88.9%; in the assay with SK-OV-3 ovarian, 97%; in the assay with IGROV1 ovarian, 57.1%. For the same molecule, the growth in the assay with OVCAR-3 ovarian is 86.6%; with HS 578T breast, 106%; with NCI/ADR-RES ovarian, 95.1%; in the assay on T-47D breast, 101%.
`COc1ccc2c(c1)C(=O)c1c-2c(OCCN(C)C)nc2ccccc12`: the growth was 17.4% with RPMI-8226 leukemia; 14.3% in the assay with OVCAR-8 ovarian; 63% with OVCAR-5 ovarian; 44.1% in the assay on OVCAR-4 ovarian; 61% in the assay on SK-OV-3 ovarian; -18.7% (active) with IGROV1 ovarian. Further, the growth with OVCAR-3 ovarian is 30.4%; in the assay with HS 578T breast, 41%; in the assay on NCI/ADR-RES ovarian, 22.8%; with T-47D breast it was 48.2%.
On to `Nc1nc(Nc2ccccc2)n[nH]1`, for which the growth with RPMI-8226 leukemia was 97%; in the assay with OVCAR-8 ovarian it was 98.1%; with OVCAR-5 ovarian it was 103%; in the assay with OVCAR-4 ovarian, 103%; with SK-OV-3 ovarian, 104%; in the assay with IGROV1 ovarian, 97.7%. Moreover, the growth with OVCAR-3 ovarian was 119%; in the assay on HS 578T breast it was 119%; with NCI/ADR-RES ovarian it was 96.6%; in the assay on T-47D breast, 91.7%.
Regarding `COc1cc(-c2cc(/C=C/C(=O)c3ccc(F)c(F)c3)[nH]n2)cc(OC)c1OC`, the growth is 22.6% in the assay with RPMI-8226 leukemia; 58.1% in the assay on OVCAR-8 ovarian; 76% in the assay on OVCAR-5 ovarian; 40.1% with OVCAR-4 ovarian; 90% with SK-OV-3 ovarian; 73.1% in the assay with IGROV1 ovarian. The growth was 49.6% with OVCAR-3 ovarian, 61.3% with HS 578T breast, 63.5% in the assay with NCI/ADR-RES ovarian and 53.6% in the assay on T-47D breast.
